# Rows were chosen to be rich in hits. Some 7.9% of all compounds tested hit in one or more screens of this group.
# SW480 rereplic – inducers of DNA re-replication in SW480 colon cancer cells | SW480 DNA re-replication, Hoechst DNA content imaging, 48 h | Potency, µM (top dose mostly 46.1 µM), actives largely listed as activators | 340,000 tested, 1.8% active; also: nearly all actives have a fitted effect of over 55% in size
#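 Per well, 250 cells were exposed to pinned compound for 48 hr. Nuclear DNA was visualised with Hoechst (40 min, 37 C) and total object intensity recorded by fluorescence scanning.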
# MCF10A rerep – inducers of DNA re-replication in MCF 10A breast cells. MCF 10A DNA re-replication, Hoechst nuclear intensity, 48 h. 350,000 tested, 2.9% active. Potency, µM (doses to about 46.1 µM), usual class: activators; also: nearly all actives have a fitted effect of over 50% in size
# KB-3-1 tox – kills parental KB-3-1 adenocarcinoma cells; KB-3-1 viability, CellTiter-Glo ATP luminescence, 72 h; Potency, µM (doses to about 46.1 µM), hits mostly cytotoxic; 400,000 tested, 1.4% active; also: nearly all actives have a fitted effect of over 60% in size
#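 Cytotoxicity in the drug-sensitive parental line KB-3-1 was scored as loss of CellTiter-Glo luminescence following 72 h incubation with compound. Values come from curve fitting of normalized concentration-response data.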
# HT1080NT lethal – kills 2HG-producing HT-1080-NT fibrosarcoma cells | HT-1080-NT fibrosarcoma viability, CellTiter-Glo ATP luminescence, 48 h | 360,000 tested, 1.6% active | Potency, µM (top dose mostly 46.1 µM), most hits filed as cytotoxic;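 also: NT is the 2HG producing partner of a matched IDH1 knockdown line; nearly all actives have a fitted effect of over 55% in size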
#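 Luminescent CellTiter-Glo readout after 48 hours of compound exposure at 37 degrees C defined viability of HT-1080-NT cells. Activity was normalized to DMSO wells and cell-free media wells; concentration-response curves were fitted and assigned curve classes.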
# HT1080 IDH1KD tx – toxicity to HT-1080 IDH1 knockdown cells (counter line); HT-1080 IDH1 knockdown viability, ATP luminescence, 48 h; Potency, µM (series often up to 46.1 µM), most hits filed as cytotoxic; 360,000 tested, 2% active
#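 Assay cells: HT-1080 with IDH1 knockdown, 750 per well, RPMI/5% FBS. Exposure: 48 h at 37 °C following 2 h pre-incubation. Read: CellTiter-Glo luminescence; fitted concentration-response, curve class assigned.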
# KB-V1 cytotox – KB-V1 MDR subline cytotoxicity; KB-V1 MDR cells viability, CellTiter-Glo, 72 h; Potency, µM (top dose mostly 46.1 µM), most hits filed as cytotoxic; 400,000 tested, 3.4% active; also: nearly all actives have a fitted effect of over 60% in size
#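 KB-V1 cells (P-gp-expressing MDR subline of KB-3-1) in phenol-red-free DMEM with 10% FBS were exposed to library compounds over a concentration series for 72 h at 37 degrees C. Viability read by CellTiter-Glo luminescence; concentration-effect curves fitted after normalization.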
# Hits are given with their value; - = inactive; ? = inconclusive; . = no result shown; ! = not active in a repeat. Calls follow the shape of the dose curve; as a rule, active = well fitted curve in the direction sought with a large enough effect; inconclusive = small, poorly fitted or top-dose-only effect, or another doubt; inactive = no such curve, though single readings can be large; an effect the other way counts as inactive or inconclusive.
SMILES,SW480 rereplic,MCF10A rerep,KB-3-1 tox,HT1080NT lethal,HT1080 IDH1KD tx,KB-V1 cytotox
COc1ccc(N=C2SC(CC(=O)Nc3cccc(Cl)c3)C(=O)N2Cc2ccco2)cc1 (stereo unspecified),?,?,?,?,16µM,?
COCCOC(=O)c1c(C)oc2ccc(OS(C)(=O)=O)cc12,-,-,?,-,-,?
Cc1c(C(=O)Nc2nccs2)sc2nc(-c3cccs3)cc(C(F)(F)F)c12,?,?,9.2µM,?,?,?
Cc1cc(S(=O)(=O)Nc2ccc(C(=O)O)cc2)c(C)c(S(=O)(=O)c2ccc(Cl)cc2)c1,.,.,-,.,.,?
COc1ccc(S(=O)(=O)N2CCSC2c2ccccc2)cc1 (stereo unspecified),-,?,?,-,-,23µM
CCCCOc1ccc(Cc2c(Cl)nc(SC)nc2N2CCOCC2)cc1,-,-,-,-,-,21µM
Cc1c(C(=O)N2CCc3ccccc3C2)oc2ccc(S(=O)(=O)N3CC(C)CC(C)C3)cc12 (stereo unspecified),?,-,23µM,-,-,?
CC[n+]1ccc(/C=C2\Sc3ccccc3N2CCCS(=O)(=O)[O-])c2ccccc21,-,-,-,-,-,-
O=C(CN1C(=O)CCC1=O)Nc1nc(-c2ccc(Cl)s2)cs1,-,21µM!,-,-,-,-
O=C1C(Cl)=C(NCCCO)C(=O)c2ccccc21,?,?,23µM,?,?,-
O=C(O)c1ccccc1-c1cn2cc(Cl)ccc2n1,-,-,-,-,-,-
CN1OC[C@@H]2CN(S(=O)(=O)c3ccccc3)[C@H](c3ccc(-n4ccnc4)cc3)C[C@@H]21,.,.,-,-,-,-
Cc1ccccc1P(=O)(c1ccccc1)c1ccccc1C,.,.,-,-,-,?
O=C(COC(=O)CNC(=O)c1ccccc1Cl)Nc1cc(C(F)(F)F)ccc1Cl,-,14.6µM,-,.,.,-
COc1ccc(C)cc1NC(=O)c1ccc(CN2CCN(c3ccccc3)CC2)cc1,-,?,?,-,-,18.4µM
C=C1CCC[C@]2(C)C[C@H]3OC(=O)C(CNC(CC)CO)[C@H]3CC12 (stereo partly specified),?,-,-,?,21µM,-
Cc1ccc(C)c(S(=O)(=O)N2CCCCC2CCNC(=O)C(=O)NCc2ccccn2)c1 (stereo unspecified),-,-,-,-,-,?
O=[N+]([O-])c1ccc(NC(c2ccccc2)c2ccc3cccnc3c2O)cc1 (stereo unspecified),0.82µM,?,4.61µM,?,?,?
CCc1nc2c(OCCOc3ccc(F)cc3)cccn2c1N(C)C(=O)c1ccco1,.,.,-,-,-,?
Cc1ccc2nc(-c3ccc(SCC(=O)Nc4nnc(C)s4)nc3)[nH]c2c1,?,18µM,-,21µM,9.2µM,-
O=C(CNC(=O)c1ccc(F)cc1)N/N=C/c1cc(Br)ccc1OC(=O)/C=C/c1ccco1,?,?,?,?,?,-
COc1ccc(-c2c(C)nn(-c3ccccc3)c2N)cc1,-,-,-,-,?,-
Cc1ccc(C)c(CN2C(=O)c3ccccc3S(=O)c3ccc(C(=O)NCc4ccccc4Cl)cc32)c1 (stereo unspecified),.,.,-,.,.,-
CCCCOc1ccc(C(=O)C(CN2CCOCC2)c2ccccc2)cc1 (stereo unspecified),15µM,?,?,13µM,16µM,?
CCS(=O)(=O)c1ccc(OC)c(N=Nc2ccc(O)c3ncccc23)c1,?,-,?,?,8.2µM,?
SMILES,SW480 rereplic,MCF10A rerep,KB-3-1 tox,HT1080NT lethal,HT1080 IDH1KD tx,KB-V1 cytotox
CCNC(=O)CN(CCc1ccccc1)S(=O)(=O)c1ccc(OC)cc1,-,-,-,-,-,21µM
C[C@@H]1CN([C@@H](C)CO)C(=O)CCCn2nncc2CO[C@@H]1CN(C)C(=O)Nc1cccc(Oc2ccccn2)c1,.,.,-,-,-,-
COc1ccc(-c2cc(C(F)(F)F)nc(N3CCN(C)CC3)n2)cc1OC,-,-,?,?,?,16µM
Cc1cccc(N(CC(=O)NCc2ccccc2)C(=O)Cn2nnc(-c3ccc(C)o3)n2)c1,-,-,-,-,-,2.91µM
Cc1ccc(Nc2nc3ccccc3n3cnnc23)cc1Cl,-,-,-,-,-,-
O=S(=O)(c1ccc(NC(=S)Nc2ccc(OC(F)F)cc2)cc1)N1CCOCC1,-,-,-,-,-,23µM
COc1ccc(S(=O)(=O)Cc2ccc(C(=O)N3CCN(c4cccc(C)c4C)CC3)o2)cc1,21µM,?,?,-,?,?
CSc1cccc(CN2CCC(CO)(Cc3cccc(C(F)(F)F)c3)CC2)c1,-,?,-,21µM,16µM,?
CC[n+]1c(/C=C/Nc2ccccc2)oc2ccccc21,?,?,-,-,?,-
CN(Cc1ccccc1)C(=O)c1csc([C@@H]2O[C@H](CO)[C@H](O)[C@H](O)[C@H]2O)n1,.,.,-,-,-,-
C#Cc1cccc(Nc2nc(NCCOC)nc3ccsc23)c1,.,.,-,?,?,-
S=C(Nc1ccccc1)Nc1nc2ccccc2n1CCOc1ccccc1,?,?,-,?,?,15µM
O=C1c2ccccc2-c2cccc(NS(=O)(=O)c3ccc(C(F)(F)F)cc3)c21,-,-,?,-,-,23.1µM
COc1ccc(N2C(=O)C(CC(=O)Nc3ccc(F)cc3)N(CCC3=CCCCC3)C2=O)cc1 (stereo unspecified),.,.,-,.,.,-
Cc1cccc(C2=NN(c3ccc(Br)cc3)[C@@H](C(=O)N3CCOC3=O)[C@@H]2c2ccc(F)cc2)c1,9.2µM,?,-,-,-,-
COC(CNC(=O)CCc1c(C)nc2c(-c3ccccc3)c(C)nn2c1C)OC,-,-,-,-,-,-
CCCc1cc(=O)[nH]c(SCC(=O)Nc2sc(C(N)=O)c(C)c2C(=O)OCCOC)n1,-,-,8.2µM,2.3µM,2.6µM,?
Cc1ccc(NS(=O)(=O)c2ccc3c(c2)CCC(=O)N3)cc1Cl,.,.,-,.,.,-

# Screens (PubChem)
